# Reference: PubChem BioAssay (Tox21)
# Where “and” joins values, the source holds several entries; their conditions need not be identical. Identical values can stand only once. Inconclusive results are not listed. Where a call stands in place of a potency, no number is given. Some structures have more than one record in an assay (separate samples or runs), and their calls can disagree. Calls of active or inactive are those of the source. The call rests on the fitted dose curve; in most records, active means well fitted cell-killing curve with a large enough effect in the repeat runs; inconclusive means weak or mixed curves, or effect the other way; inactive means no such curve, though single readings can be large or run the other way.
# Assay: qHTS assay to identify small molecule antagonists of the retinoid-related orphan receptor gamma (ROR-gamma) signaling pathway - cell viability counter screen (AID 1159520); further: nearly all actives have a fitted effect of over 50% in size
# Settings: Tet-on RORgamma CHO cells viability, ATP luminescence, 16 h; series mostly up to 92.4 µM; activity, negative = cytotoxicity: at the top concentration
# From the text: U.S. Tox21 Program National Center for Advancing Translational Sciences [NCATS] NIH Chemical Genomics Center [NCGC] U.S. Environmental Protection Agency [EPA] National Institutes of Environmental Health Sciences [NIEHS] National Toxicology Program [NTP] U.S. Food and Drug Administration [FDA] Tox21 Assay Overview: Nuclear steroid hormone receptors are involved in many biological processes including inflammatory responses, cell proliferation, and apoptosis. Environmental factors or compounds disrupting these nuclear receptor pathways and gene expression may promote susceptibility to immunotoxicants and autoimmune diseases. One important group of these expression factors are the retinoid-related orphan receptors. To assess compounds that may interfere with the retinoid-related orphan receptor gamma (ROR-gamma) transcription factor, a cell-based luciferase assay was used. The CHO cell-based assay utilizes a TET-inducible ROR expression factor and ROR response element-LUC reporter gene. Reporter gene activity was induced using Doxycycline Hyclate and measured after 16 hr incubation. Tet-on ROR gamma CHO cells were used to screen against the Tox21 10K compound library for cytotoxicity by measuring the viability of the cells based on the quantitation of the ATP.
# Tox21 Assay Protocol Summary: Tet-on ROR gamma CHO cells were dispensed at 1,000 cells in 4 uL of culture medium per well into white wall/solid bottom 1536-well plates using a Multidrop Combi (Thermo Scientific, Waltham, MA) dispenser. Following incubation at 37 C and 5% CO2 for 4 hr, 23 nL of compounds dissolved in DMSO, positive controls or DMSO only were transferred by a Pintool station (Kalypsys, San Diego, CA) and after 2 hr incubation at 37 C, one ul of 1 uM (final concentration) of Doxycycline Hyclate was added to all the wells by using a Flying Reagent Dispenser (FRD) (Aurora Discovery, San Diego, CA). After 16 hr incubation at 37 C and 5% CO2, 5 uL of CellTiter-Glo reagent (Promega Corporation, Madison, WI) was added to each assay plate using FRD. After 30 min incubation at room temperature, luminescence was quantified on a ViewLux plate reader (Perkin Elmer, Waltham, MA).
# Potency means the concentration at half of the fitted maximal effect.
Compound,Potency,"activity, negative = cytotoxicity"
O=C1NC(=O)C(c2ccccc2)(c2ccccc2)N1,inactive,–
Cc1cn([C@H]2C=C[C@@H](CO)O2)c(=O)[nH]c1=O,inactive,–
Cc1cccc(C)c1,inactive,–
CCc1nc(N)nc(N)c1-c1ccc(Cl)cc1,inactive,–
CC(C)C(=O)Nc1ccc([N+](=O)[O-])c(C(F)(F)F)c1,inactive,–
CCCCC1(COC(=O)CCC(=O)O)C(=O)N(c2ccccc2)N(c2ccccc2)C1=O,inactive,–
CN(C)C(=O)Nc1ccc(Cl)c(Cl)c1,inactive,–
CN1CCC[C@H]1c1cccnc1,inactive,–
Cc1cc(C)nc(NS(=O)(=O)c2ccc(N)cc2)n1,inactive,–
CC1(C)S[C@@H]2[C@H](NC(=O)[C@H](N)c3ccccc3)C(=O)N2[C@H]1C(=O)O,inactive,–
CNNCc1ccc(C(=O)NC(C)C)cc1,inactive,–
CCCCC(CC)C(=O)O (stereo not given),inactive,–
CN[C@H]1CC[C@@H](c2ccc(Cl)c(Cl)c2)c2ccccc21,–,-2.1% [at 42.5 µM] (inactive)
O=CC(=O)c1ccccc1,–,-13.2% (inactive)
C[C@](N)(Cc1ccc(O)c(O)c1)C(=O)O,inactive,–
OC[C@H]1O[C@H](O[C@]2(CCl)O[C@H](CCl)[C@@H](O)[C@@H]2O)[C@H](O)[C@@H](O)[C@H]1Cl,inactive,–
C=C1CC[C@H](O)C/C1=C\C=C1/CCC[C@]2(C)[C@@H]([C@H](C)CCCC(C)C)CC[C@@H]12,60.6 µM (active),–
O=C(O)CC(O)C(=O)O (stereo not given),inactive,–
Cc1ccc(S(=O)(=O)O)cc1,inactive,–
O=C(O)c1ccccc1,inactive,–

Compound,Potency,"activity, negative = cytotoxicity"
NC1CCCCC1,inactive,–
CCCCCCCCCCCC[N+](C)(C)Cc1ccccc1,67.3 µM (active) and 66.4 µM (active) and inactive,–
Cc1ncc([N+](=O)[O-])n1C,inactive,–
C=C(C)C(=O)OCC(C)O (stereo not given),inactive,–
O=c1[nH]cc(F)c(=O)[nH]1,inactive,–
CC(=O)CCC(=O)O,inactive,–
Nc1ccc(O)c([N+](=O)[O-])c1,–,-9.83% (inactive)
CCCCCCCC(=O)OCC(COC(=O)CCCCCCC)OC(=O)CCCCCCC,inactive,–
COc1ccc(CN(CCN(C)C)c2ccccn2)cc1,inactive,–
CCCCOC(=O)c1ccc(O)cc1,inactive,–
Nc1ccc(S(N)(=O)=O)cc1,inactive,–
CC/C(=C(\c1ccccc1)c1ccc(OCCN(C)C)cc1)c1ccccc1,61.1 µM (active) [middle of 4 runs],–
CC(=O)Nc1c(I)c(NC(C)=O)c(I)c(C(=O)O)c1I,inactive,–
COc1ccc2c(c1)c(CC(=O)O)c(C)n2C(=O)c1ccc(Cl)cc1,inactive,–
Nc1ccc([N+](=O)[O-])cc1O,–,-1.21% (inactive)
CCN(Cc1c(F)cccc1Cl)c1c([N+](=O)[O-])cc(C(F)(F)F)cc1[N+](=O)[O-],–,-19.9% (inactive)
CCCCCCc1ccc(O)cc1O,61.3 µM (active) and inactive,–
O=C1OC2(c3ccccc31)c1cc(Br)c(O)c(Br)c1Oc1c2cc(Br)c(O)c1Br,inactive,–
O=C1O[C@H]([C@@H](O)CO)C(O)=C1O,inactive,–
CN(C)CCOC(C)(c1ccccc1)c1ccccn1 (stereo not given),inactive,–
